In PubChem BioAssay (NCI):
Compounds without any hit were thinned out: in the full panel of roughly 83,000, 20% have a hit.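 Interpretation: 100, growth as untreated; towards 0, rising growth inhibition; 0, no net growth; 0 to -100, cell death. Compounds scoring below 10 were considered active.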 Activity calls are given as the source filed them.

Assays:
Assay in all cases: NCI-60 one-dose screen, 48 h (100 = growth as untreated, 0 = no growth, -100 = all killed)
Settings in all cases: 10 µM unless noted
[1] = system: NCI-H23 lung
[2] = system: NCI-H226 lung
[3] = system: NCI-H322M lung
[4] = system: HOP-62 NSCLC
[5] = system: NCI-H460 lung
[6] = system: HOP-92 NSCLC
[7] = system: NCI-H522 lung
[8] = system: A549/ATCC NSCLC
[9] = system: 786-0 renal
[10] = system: COLO 205 colon

Measured: growth

O=C1C(=Nc2ccc(F)c(Cl)c2)c2cccc3cccc1c23
inactive: [1] 90.9% | [2] 91.9% | [3] 85.2% | [4] 81.2% | [5] 78% | [6] 96.9% | [7] 104% | [8] 89.6% | [9] 91.8% | [10] 94%

COc1ccc(C(SCCNCc2cc(N(C)C)ccn2)(c2ccccc2)c2ccccc2)cc1
inactive: [2] 15.1% | [3] 27.5% | [4] 10.9% | [8] 10.1%
active: [1] -10.7% | [5] -58.6% | [6] -16.5% | [7] -20.6% | [9] -23.1% | [10] -78%

Cc1ccc(NCC(=O)Cn2cc(COc3ccc(C=Nc4cnc5ccccc5c4)cc3)nn2)cc1
inactive: [1] 109% | [2] 105% | [3] 103% | [4] 102% | [5] 130% | [6] 116% | [7] 104% | [8] 103% | [9] 107% | [10] 114%

COc1ccc2[nH]cc(-c3nc(N)nnc3-c3cn(C)c4ncccc34)c2c1
inactive: [1] 69.9% | [2] 66.4% | [3] 69.6% | [4] 62.4% | [5] 25% | [6] 81.2% | [7] 34.3% | [8] 51.2% | [9] 64.2% | [10] 44.5%

CC(=O)Oc1ccccc1C(=O)[Se]C(=NC1CCCCC1)NC1CCCCC1
active: [1] -79.9% | [2] -88.1% | [3] -82.7% | [4] -87% | [5] -41.6% | [6] -13.6% | [7] -89.1% | [8] 0.226% | [9] -93.4% | [10] -70.6%

C=C1CC[C@@H]2[C@]3(C)COC(c4cn(-c5ccccc5)nc4-c4cccc([N+](=O)[O-])c4)O[C@@H]3CC[C@@]2(C)[C@@H]1C/C=C1/C(=O)OC[C@H]1O (stereo not given in full)
inactive: [3] 90% | [4] 10.8% | [8] 30.7%
active: [1] -62.1% | [2] -48.6% | [5] 2.24% | [6] -84.3% | [7] -79.3% | [9] -35.8% | [10] -64.2%

CCN1CCN(Cc2ccc(C(=O)Nc3cccc(C#Cc4cccc5[nH]nc(N)c45)c3)cc2C(F)(F)F)CC1
active: [1] -82.6% | [2] -35.2% | [3] -95.2% | [4] -66.1% | [5] -39.2% | [6] -69.8% | [7] -59.9% | [8] -84.8% | [9] -98.5% | [10] -86.6%

Cn1cc(-c2nnc(N)nc2-c2c[nH]c3ccc(F)cc23)c2cccnc21
inactive: [1] 53.7% | [2] 72.4% | [3] 71% | [4] 49.2% | [5] 18% | [6] 92.8% | [7] 20.4% | [8] 47.6% | [9] 47.2% | [10] 26.9%

C=C1CCC2C3(C)COC(c4cc(F)cc(F)c4)OC3CCC2(C)C1CC(O)C1=CCOC1=O (stereo not given)
inactive: [1] 64.9% | [2] 92.1% | [3] 95% | [4] 90.6% | [5] 66.3% | [6] 46.2% | [7] 11.9% | [8] 75.2% | [9] 30.3% | [10] 59.5%

N#Cc1c(-c2ccc(Cl)cc2)nc2n[nH]c(-c3ccc(Cl)cc3)c2c1-c1ccc(C(F)(F)F)cc1
active: [1] -13.5% | [2] -30.7% | [4] -24.2% | [5] -49.1% | [6] -25.9% | [7] -14.8% | [8] 6.82% | [9] -3.14% | [10] -88.5%
inactive: [3] 10.2%
